Eya2 phos inh: blocks the phosphatase activity of human Eya2. recombinant Eya2, OMFP fluorescence dephosphorylation (OMFP is methylfluorescein phosphate). Potency, µM (doses to about 76.9 µM), without a hit: at the top dose activity, negative = inhibition, actives largely listed as inhibitors. 0.006% of 330,000 active; further: potency means the concentration at half of the fitted maximal effect; on the % scale 0 is the no-effect control and ±100 the full control effect
Target sequence (O00167 whole entry, looked up): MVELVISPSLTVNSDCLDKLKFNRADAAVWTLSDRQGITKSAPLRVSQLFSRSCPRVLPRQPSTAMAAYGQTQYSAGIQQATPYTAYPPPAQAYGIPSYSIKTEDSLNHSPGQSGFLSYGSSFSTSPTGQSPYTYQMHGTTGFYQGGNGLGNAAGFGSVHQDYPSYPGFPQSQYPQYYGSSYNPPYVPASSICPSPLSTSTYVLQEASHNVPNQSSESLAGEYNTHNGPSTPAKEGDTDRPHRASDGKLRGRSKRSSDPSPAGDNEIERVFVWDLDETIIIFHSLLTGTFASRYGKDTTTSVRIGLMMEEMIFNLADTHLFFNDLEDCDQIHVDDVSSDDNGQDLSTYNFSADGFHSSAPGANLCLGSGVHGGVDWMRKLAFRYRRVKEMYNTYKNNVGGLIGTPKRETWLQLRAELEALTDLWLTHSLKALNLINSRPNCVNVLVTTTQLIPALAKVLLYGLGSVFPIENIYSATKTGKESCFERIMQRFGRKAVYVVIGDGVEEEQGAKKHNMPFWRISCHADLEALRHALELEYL
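Eya2 (0.2 uM) preincubated 10 min at ambient with compound, then OMFP substrate added at 50 uM; 10 min reaction in 50 mM HEPES pH 7.5, 50 mM NaCl, 5 uM MgCl2, 0.05% BSA, 1 mM DTT. Fluorescence read at Ex 485/Em 525 nm.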
IDH1 R132H inh: human IDH1 R132H inhibition; Potency, µM (series often up to 76.6 µM), without a hit: top-dose activity change, negative = inhibition, actives largely listed as inhibitors; 0.093% of 390,000 active; O75874; IDH1-R132H enzyme, NADPH consumption, diaphorase/resazurin fluorescence; further: potency means the concentration at half of the fitted maximal effect; on the % scale 0 is the no-effect control and ±100 the full control effect; nearly all actives have a fitted effect of over 65% in size
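IDH1-R132H (0.5 ug/mL) preincubated 30 min with compound, then NADPH (0.016 mM) and alpha-KG (2 mM) added; 80 min at RT, pH 7.5. Remaining NADPH coupled via diaphorase/resazurin to fluorescence (540/590 nm); concentration-response curves normalized to no-enzyme control.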
rTrxR1 inhibitor: inhibitors of rat thioredoxin reductase 1 | O89049 | recombinant rTrxR1, NADPH fluorescence consumption, selenite substrate | Potency, µM (series often up to 114 µM), for the others: at the highest dose activity change, negative = inhibition, usual class: inhibitors | 1% of 390,000 active | AID 588453; further: potency means the concentration at half of the fitted maximal effect; on the % scale 0 is the no-effect control and ±100 the full control effect; nearly all actives have a fitted effect of over 65% in size
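Rat TrxR1 (90 nM in the dispensed reagent) was pre-reduced with 400 uM NADPH for 5 min at room temperature, then incubated with compound for 15 min. After 400 uM selenite was added, NADPH fluorescence (Ex 340/Em 450 nm) was followed for 8 min.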
TrxR1 substrate: substrates of rat thioredoxin reductase 1. purified TrxR1 substrate turnover, NADPH consumption readout. AID 588456. 0.01% of 390,000 active. Potency, µM (titrated, usually from 114 µM), for inactives: top-dose activity change, negative = substrate turnover; further: potency means the concentration at half of the fitted maximal effect; on the % scale 0 is the no-effect control and ±100 the full control effect; nearly all actives have a fitted effect of over 50% in size
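Rat TrxR1, dispensed at 90 nM, was prereduced with 400 uM NADPH (final) for 5 min at ~22 deg C, then incubated with compound 15 min before 400 uM selenite. A first-read NADPH fluorescence drop versus no-compound background flagged substrates.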
Coupling enz: counter-screen for Giardia aldolase inhibitors: coupling enzyme system. coupling enzyme system counterscreen, AmpLite Red fluorescence. activity change, negative = inhibition, % at 58.2 µM, hits read low. 0.67% of 290,000 active. AID 2472; in the data active means activity change below about -30%; further: on the % scale 0 is the no-effect control and ±100 the full control effect
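Counterscreen lacking aldolase: glyceraldehyde-3-phosphate coupling-enzyme reagent preincubated 10 min at RT with compound (at 57.5 uM final), then substrate/coupling system with AmpLite Red added; fluorescence read at 525/598 nm after 20 min RT.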
Casp1 confirm: blocks human caspase-1 activity in concentration-response; shares compounds with Coupling enz; purified caspase-1, fluorogenic substrate cleavage; Potency, µM (top dose mostly 57.5 µM), for the others: at the top dose activity change, negative = inhibition, usual class: inhibitors; 20% of 60 active; AID 896; active means well fitted inhibition curve with a large enough effect in the main read-out, with a control signal flat; inconclusive means small, poorly fitted or top-dose-only effect, or a change in a side signal; inactive means no such curve, though single readings can be large or run the other way
Casp7 confirm: blocks human caspase-7 activity in concentration-response. recombinant caspase-7, fluorogenic substrate cleavage. 60 tested, under 10 active. Potency, µM (top dose mostly 57.5 µM), for the others: at the highest dose activity change, negative = inhibition, actives largely listed as inhibitors. shares compounds with Coupling enz; active means well fitted inhibition curve with a large enough effect in the main read-out, with a control signal flat, not every such curve was filed as active; inconclusive means small, poorly fitted or top-dose-only effect, or a change in a side signal; inactive means no such curve, though single readings can be large or run the other way
Casp7 cysteine: counter-screen for redox active caspase-7 inhibitors: cysteine buffer | shares compounds with Coupling enz | caspase-7 enzyme with cysteine, fluorogenic substrate, redox counterscreen | Potency, µM (titrated, usually from 57.5 µM), for inactives: at the top dose activity change, negative = inhibition, usual class: inhibitors | 60 tested, under 10 active; active means well fitted inhibition curve with a large enough effect in the main read-out, with a control signal flat; inconclusive means small, poorly fitted or top-dose-only effect, or a change in a side signal; inactive means no such curve, though single readings can be large or run the other way
Casp1 cysteine: inhibits caspase-1 in cysteine buffer, redox counter-screen. 60 tested, under 10 active. AID 929. shares compounds with Coupling enz. recombinant caspase-1, fluorogenic substrate, cysteine buffer. Potency, µM (highest dose often 57.5 µM), for inactives: top-dose activity change, negative = inhibition, usual class: inhibitors; active means well fitted inhibition curve with a large enough effect in the main read-out, with a control signal flat; inconclusive means small, poorly fitted or top-dose-only effect, or a change in a side signal; inactive means no such curve, though single readings can be large or run the other way
* hit, by the source's call; ! = a repeat was not active; [ ] = another dose, or the depositor's remark. The list is not random: actives were taken first. Their share in the collection is about 1.5%. Unless noted, the call rests on the fitted dose curve; in most records, active means well fitted curve in the direction sought with a large enough effect; inconclusive means small, poorly fitted or top-dose-only effect, or another doubt; inactive means no such curve, though single readings can be large; an effect the other way counts as inactive or inconclusive.

`COc1cc2c(C=O)c3c4c(cc(OC)c(OC)c4c2cc1OC)CCN3C` gave Coupling enz -34*, Casp1 confirm 13µM*, Casp7 confirm inconclusive, Casp7 cysteine -9% and Casp1 cysteine inconclusive.
Cc1c(C(=O)c2no[n+]([O-])c2C(=O)c2cnn(C)c2C)cnn1C was read as Eya2 phos inh -8%, IDH1 R132H inh 1%, rTrxR1 inhibitor 1.3µM*, TrxR1 substrate -5% and Coupling enz 4.
For CCC(C)NC(=O)c1ccc2nc(-c3cccs3)c(-c3cccs3)nc2c1 (centres undefined) the results were rTrxR1 inhibitor 26% and TrxR1 substrate 12%.
For CCSC[C@H](NC(=O)[C@H](C)NC(=O)[C@@H](N)Cc1ccc(O)cc1)C(=O)N[C@@H](CC(=O)O)C(=O)N[C@H](C(=O)N[C@@H](C)C(=O)N[C@H](C(=O)N[C@@H](CSCC)C(=O)N[C@H](C(=O)N[C@H](C(=O)N[C@@H](Cc1cnc[nH]1)C(=O)N[C@@H](CCCNC(=N)N)C(=O)N[C@@H](CC(C)C)C(=O)N[C@@H](C)C(=O)NCC(=O)N[C@@H](CC(C)C)C(=O)N[C@@H](CC(C)C)C(=O)N[C@@H](CO)C(=O)N[C@@H](CCCNC(=N)N)C(=O)N[C@@H](CO)C(=O)NCC(=O)NCC(=O)N[C@H](C(=O)N[C@H](C(=O)N[C@@H](CCCCN)C(=O)N[C@@H](CC(N)=O)C(=O)N[C@@H](CC(N)=O)C(=O)N[C@@H](Cc1ccccc1)C(=O)N[C@H](C(=O)N1CCC[C@H]1C(=O)N[C@H](C(=O)N[C@@H](CC(N)=O)C(=O)N[C@H](C(=O)NCC(=O)N[C@@H](CO)C(=O)N[C@@H](CCCCN)C(=O)N[C@@H](C)C(=O)N[C@@H](Cc1ccccc1)C(N)=O)C(C)C)[C@@H](C)O)C(C)C)C(C)C)C(C)C)[C@@H](C)O)C(C)C)[C@@H](C)O)[C@@H](C)O the results were Coupling enz -1.
CC(C)(C)N=Cc1c(O)ccc2oc3c(c12)CCCC3 was read as Eya2 phos inh -20%, IDH1 R132H inh 8%, rTrxR1 inhibitor inconclusive, TrxR1 substrate 5% and Coupling enz 1.
CC(=O)NNC(=S)NC(=O)c1cccc([N+](=O)[O-])c1 was read as Eya2 phos inh -2%, IDH1 R132H inh 7%, rTrxR1 inhibitor 50µM*, TrxR1 substrate 5% and Coupling enz 1.
For COc1ccc(C2=Nn3c(nnc3-c3ccccc3Cl)SC2)cc1OC1CCOC1 (centres undefined) the results were Eya2 phos inh -2%, rTrxR1 inhibitor 5%[57.1 µM] and TrxR1 substrate -8%[57.1 µM].
Cc1ccccc1CN1Cc2cccc3c2[C@H](C=CC3)CC1=O was read as rTrxR1 inhibitor 4% and TrxR1 substrate 5%.
O=C1S/C(=C\c2ccc(N3CCOCC3)o2)C(=O)N1Cc1c(F)cccc1Cl was read as Eya2 phos inh -8%, IDH1 R132H inh 1%, rTrxR1 inhibitor 2.5µM*, TrxR1 substrate 4%[57.1 µM] and Coupling enz -41*.
For CC1=C(C)C(=O)C(CCCCC#CCCCC#CCO)=C(C)C1=O the results were Eya2 phos inh -8%, IDH1 R132H inh 21%, rTrxR1 inhibitor 30µM*, TrxR1 substrate 5%[57.1 µM] and Coupling enz -59*.
For CC1(C)OC(=O)C2(Cc3cc(C(F)(F)F)ccc3N3CCCCC32)C(=O)O1 (centres undefined) the results were rTrxR1 inhibitor 0% and TrxR1 substrate 10%[0.0914 µM].
For O=C(CNC1=NCCC1)c1ccc(Cl)cc1 the results were Eya2 phos inh -1%, IDH1 R132H inh 2%, rTrxR1 inhibitor 10%, TrxR1 substrate 0% and Coupling enz -36*.
Screening Cc1ccc(CSC2=NS(=O)(=O)c3ccccc32)cc1 returned rTrxR1 inhibitor -15% and TrxR1 substrate 1%.
O=C1C(Cl)=C(NCCN2CCOCC2)C(=O)c2ncccc21 was read as Coupling enz -12, Casp1 confirm 2.5µM*, Casp7 confirm inconclusive, Casp7 cysteine -5% and Casp1 cysteine -2%.
For CC(C)c1nnc(NC(=O)c2nc(S(=O)(=O)Cc3ccc(F)cc3)ncc2Cl)s1 the results were Eya2 phos inh 2%, IDH1 R132H inh 5%, rTrxR1 inhibitor 32µM* and TrxR1 substrate 5%.
For O=C1C(SCCO)=C(SCCO)C(=O)c2ccccc21 the results were Eya2 phos inh 50µM*!, IDH1 R132H inh 25%, rTrxR1 inhibitor 16µM*, TrxR1 substrate 10µM*, Coupling enz -56*, Casp1 confirm -44%, Casp7 confirm -18%, Casp7 cysteine -14% and Casp1 cysteine -8%.
COc1ccc(NC(=O)COc2ccccc2C(=O)Nc2ccccc2)cc1 was read as rTrxR1 inhibitor 10% and TrxR1 substrate 1%.
Screening O=[N+]([O-])c1cccnc1S(=O)(=O)c1ccccc1 returned Eya2 phos inh 9%, IDH1 R132H inh 1%, rTrxR1 inhibitor 1.1µM*, TrxR1 substrate 1% and Coupling enz 4.
For Cc1ccc(CNc2ccc(O)cc2)cc1 the results were Eya2 phos inh -4%, IDH1 R132H inh 8%, rTrxR1 inhibitor inconclusive, TrxR1 substrate inconclusive, Coupling enz -46*, Casp1 confirm -13%, Casp7 confirm -5%, Casp7 cysteine -9% and Casp1 cysteine 3%.
For COCCN(C(=S)Nc1ccc(OC)c(Cl)c1)C1CCN(C(C)C)CC1 the results were Eya2 phos inh 4%, IDH1 R132H inh -1%, rTrxR1 inhibitor 28%[57.1 µM], TrxR1 substrate 14% and Coupling enz 0.
Screening CC1CC=CC2C1C(=O)N(Cc1ccccc1)C2c1ccoc1 (centres undefined) returned rTrxR1 inhibitor inconclusive, TrxR1 substrate -4% and Coupling enz 2.
COCCCNC(=O)c1c(NC(=O)c2nc(S(C)(=O)=O)ncc2Cl)sc2c1CCCC2 was read as IDH1 R132H inh -9%, rTrxR1 inhibitor 1.8µM* and TrxR1 substrate 6%.
For CCCCNc1c(-c2cccc(-c3ccc(OC)cc3)c2)nc2cc(C)ccn12 the results were Eya2 phos inh 5%, IDH1 R132H inh -4%, rTrxR1 inhibitor 42%[57.1 µM] and TrxR1 substrate 50%[57.1 µM].
Cc1ccc(-c2ccc(CCC(=O)O)o2)cc1 was read as Eya2 phos inh -6%, IDH1 R132H inh 4%, rTrxR1 inhibitor 22µM*, TrxR1 substrate 11% and Coupling enz 11.
Screening COc1ccc(C(=O)CN2CCN(c3ccc(Cl)cc3)CC2)cc1OC returned Eya2 phos inh -2%, IDH1 R132H inh -1%, rTrxR1 inhibitor -17%, TrxR1 substrate 7% and Coupling enz -2.

Screening results: PubChem, National Center for Advancing Translational Sciences (NCATS)
